High-throughput results (PubChem BioAssay)
Only a selection was taken, and hits are over-represented in it overall.
Shiga inhibitor: blocks Shiga toxin action in Vero cells. actives 9.2% (n = 290,000). AID 2315. Vero cells, Shiga toxin protein synthesis inhibition reporter. inhibition, % at 38.7 µM; in the data active = inhibition mostly above about 28%, no sharp cut-off; inactive = mostly below about 43%; note: 0% is about no effect
NS1 inh: blocks influenza NS1 protein function. Potency, µM (titrated, usually from 46.1 µM), for inactives: at the highest dose activity, positive = more growth. actives 0.4% (n = 270,000). AID 2326; calls by dose curve; note: potency is the fitted concentration of half-maximal effect; actives are rising curves; nearly all actives have a fitted effect of over 50% in size
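In this qHTS, NS1 from influenza A is expressed in budding yeast, where it slows growth. Cells are switched from glucose to 2% galactose medium (pH 6.0, -URA), treated with compound, and growth recovery is read at OD600.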
AmpC inh no detg: blocks E. coli AmpC beta-lactamase in detergent-free assay; P00811; AmpC nitrocefin hydrolysis, absorbance 480 nm, 0.0001% Triton; Potency, µM (titrated, usually from 57.1 µM), for inactives: at the top dose activity change, negative = inhibition, most hits filed as inhibitors; actives 0.52% (n = 330,000); AID 485341;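 note: potency is the fitted concentration of half-maximal effect; plate controls were no compound for no effect and no enzyme for full effect; nearly all actives have a fitted effect of over 20% in size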
Target sequence (P00811 whole entry, looked up): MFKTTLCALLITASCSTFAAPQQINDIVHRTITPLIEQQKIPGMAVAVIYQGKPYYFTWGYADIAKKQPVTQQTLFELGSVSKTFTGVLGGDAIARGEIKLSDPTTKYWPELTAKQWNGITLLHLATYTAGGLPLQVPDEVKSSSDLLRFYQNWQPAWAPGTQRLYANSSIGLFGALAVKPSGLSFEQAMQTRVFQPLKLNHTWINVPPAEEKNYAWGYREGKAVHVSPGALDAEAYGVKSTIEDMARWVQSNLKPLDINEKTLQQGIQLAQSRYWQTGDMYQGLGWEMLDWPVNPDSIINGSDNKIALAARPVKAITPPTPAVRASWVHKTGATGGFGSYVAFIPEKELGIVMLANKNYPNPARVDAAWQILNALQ
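AmpC (5.3 nM in the dispensed reagent) in 20 mM phosphate pH 7.0 with 0.01% (detergent screen) or 0.0001% Triton X-100 was preincubated with compounds for 15 min at room temperature. Nitrocefin was then added from an 800 uM solution, and hydrolysis was followed at 480 nm.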
AmpC inh detg: AmpC beta-lactamase inhibition with detergent present. Potency, µM (series often up to 114 µM), inactives show top-dose activity change, negative = inhibition, hits mostly inhibitors. actives 0.041% (n = 370,000). AmpC hydrolysis of nitrocefin, absorbance 480 nm, 0.01% Triton. AID 485294. P00811;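 note: potency is the fitted concentration of half-maximal effect; 0% = no-compound wells and -100% = no-enzyme wells; nearly all actives have a fitted effect of over 25% in size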
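AmpC (5.3 nM in the dispensed reagent) in 20 mM phosphate pH 7.0 with 0.01% (detergent screen) or 0.0001% Triton X-100 was preincubated with compounds for 15 min at room temperature. Nitrocefin was then added from an 800 uM solution, and hydrolysis was followed at 480 nm.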
CHX counter: counter-screen for Shiga toxin inhibitors: cycloheximide protein synthesis inhibition; cell reporter, cycloheximide protein synthesis inhibition counterscreen; max response, %; actives 12% (n = 300,000); AID 2314; in the data active = max response mostly above about 13%, no sharp cut-off; inactive = mostly below about 14%; note: read at 38.3 µM for the half of the compounds with a filed dose; 0% is about no effect
* hit, by the source's call; ? = inconclusive; nt = no result given. Unless noted, calls come from the whole dose curve; as a rule, active = well fitted curve in the direction sought with a large enough effect; inconclusive = small, poorly fitted or top-dose-only effect, or another doubt; inactive = no such curve, though single readings can be large; an effect the other way counts as inactive or inconclusive.

SMILES | Shiga inhibitor | NS1 inh | AmpC inh no detg | AmpC inh detg | CHX counter
CCOC(=O)C1(CCc2ccccc2)CCN(C(=O)CCn2cncn2)CC1 | 63* | -2% | 76% | -5% | 32*
O=C(Nc1nc2ccsc2c(=O)s1)c1ccc(Cl)cc1 | 88* | -4% | -10% | 4% | 30*
N=C1SC(c2ccccc2)C(=O)N1c1ncc(Cc2ccccc2Cl)s1 (stereo not given) | 10 | 7% | 16µM* | -12% | 2
O=C(NCc1ccco1)c1cc2ccccc2c(=O)o1 | 148* | 3% | -10% | 1% | 67*
O=C(Nc1nc2c(s1)CCCC2)c1ccc2ncsc2c1 | 67* | -77% | 0% | 13% | 41*
Cc1ccc(Cl)cc1N1CCN(CCNC(=O)Nc2ccc(Cl)cc2)CC1 | nt | nt | nt | 26% | nt
Cc1ccc(C(=O)N2CCN(c3ccc(F)cc3)CC2)cc1NC(=O)c1nsc2ccccc12 | nt | nt | nt | 22% | nt
CCCOc1ccccc1C(=O)Nc1ccc(-c2nc3ccc(C)cc3s2)cc1 | nt | nt | nt | 3% | nt
Cc1ccc(NC(=O)Cc2ccccc2Cl)cc1S(=O)(=O)N(C)C | -2 | -4% | -31% | -13% | 5
COc1ccc(/C=N/NC(=O)c2ccn[nH]2)cc1Cn1cc([N+](=O)[O-])cn1 | 59* | -1% | -8% | 3% | 23*
COn1c(-c2ccccc2)nc2ccc(Cl)cc21 | 72* | -101% | -14% | -10% | 31*
Cc1nnc(N/N=C\c2ccc(-c3cccc(C(=O)O)c3)o2)n1N | 5 | 0% | -12% | 1% | 8
O=C(CNC(=O)c1ccc(-c2ccccc2)cc1)OCc1ccc(Br)cc1 | 68* | 1% | -14% | 10% | 39*
CCN(CC)c1ccc2nc3ccccc3[n+](CC)c2c1 | -9 | 3% | 2% | -1% | -7
Cc1cc(NC(=O)c2ccco2)ccc1-n1cnnn1 | 113* | -3% | -19% | 2% | 46*
CC(C)CCNC(=O)c1ccc(Cl)c(NC(=O)Cc2ccccc2)c1 | 45* | 10% | -22% | ? | 16
Cc1ccc(NC(=S)N2CCOCC2)cc1 | 18 | 4% | -28% | 0% | -2
Cn1c(=O)cc(C(=O)N/N=C/c2ccc(F)cc2)[nH]c1=O | -9 | 5% | -6% | -1% | 0
CN(C(=O)c1cccnc1)c1nnc(-c2cccnc2)s1 | 16 | -1% | -17% | -14% | 7
Cc1ccc(NC(=O)C2CCCN(c3ncccn3)C2)c(C)c1 (stereo not given) | 49* | 2% | -6% | ? | 33*
O=C(NC(=S)N1CCN(Cc2ccc3c(c2)OCO3)CC1)c1ccc(Cl)cc1 | 11 | -28% | -14% | -13% | 15*
COc1ccccc1OCC(=O)N/N=C/C=C/c1ccc([N+](=O)[O-])o1 | 13 | -49% | -16% | -2% | 19*
COc1ccc(C)cc1-n1nnc(-c2nc(-c3ccccc3Cl)no2)c1N | nt | nt | nt | -5% | nt
COc1cc(Cl)ccc1OCc1cc(C(=O)N2CCCC(OC)C2)no1 (stereo not given) | 80* | -12% | 108% | 4% | 54*
CN(C)c1ccc(C2CC(c3c(O)n(C4CCCCC4)c(=O)[nH]c3=O)=Nc3ccccc3S2)cc1 (stereo not given) | nt | nt | nt | -12% | nt
SMILES | Shiga inhibitor | NS1 inh | AmpC inh no detg | AmpC inh detg | CHX counter
O=C(c1cc(COc2c(F)cccc2F)on1)N1CCC(c2ccccc2F)C1 (stereo not given) | 90* | 5% | -7% | 6% | 36*
O=C(N/N=C/C=C\c1ccccc1[N+](=O)[O-])c1ccncc1 | -9 | nt | -19% | 2% | 1
CC1(C)Oc2ccc(C(=O)NC3CCCCC3)cc2N(CC#N)C1=O | 8 | -3% | -18% | 2% | 12
Cc1[nH]n(-c2ccccc2)c(=O)c1Sc1ccc(Cl)cc1 | -7 | -47% | -19% | -15% | 2
O=C(N/N=C1\CCCc2ccccc21)c1cccc(Br)c1 | 59* | nt | -37% | -5% | 38*
O=C(NCCO)Nc1ccc2nc(-c3ccco3)c(-c3ccco3)nc2c1 | 6 | 11% | 47% | -11% | -5
Cc1cc(C)c2nc(N3CCCC(C(=O)NCCCN4CCOCC4)C3)sc2c1 (stereo not given) | 42 | -4% | 229% | -3% | 14
COCCNC(=O)c1c[nH]c2ccc(S(=O)(=O)N(C)c3ccc(C)c(C)c3)cc2c1=O | 43 | -2% | 123% | 2% | 22*
CCOC(=O)c1cc(C(=O)Nc2ccc(C)c(F)c2)nn1C | 62* | -26% | -15% | -8% | 44*
O=C(CSc1ccccc1)N1CCN(c2ccccc2)CC1 | 85* | -8% | -9% | -14% | 17
COc1ccc(C(=O)[C@H]2[C@H]3C(=O)N(c4ccccc4)C(=O)[C@H]3C3C=CC=NN32)cc1 (stereo not given in full) | 14 | 15% | 49% | -4% | 10
COc1cccc(/C=C2\Oc3cc(OCC(=O)N4Cc5ccccc5C[C@H]4C(=O)O)ccc3C2=O)c1 | 3 | ? | 76% | ? | -2
CCOc1ccc2nc(SC3CC(=O)N(c4ccccc4)C3=O)sc2c1 (stereo not given) | -19 | -34% | -20% | 1% | 10
CCOC(=O)N1CCN(CC(=O)Nc2nc3ccc(OC)cc3s2)CC1 | 45* | -18% | 8% | 9% | 25*
Cc1ccc(NC(=O)Cn2nnc3ccccc32)cc1 | 68* | 1% | -18% | 7% | 37*
Cc1cc(N/N=C/c2ccccc2)nc(NCc2ccccc2)n1 | 14 | -17% | -20% | -6% | 24*
O=C(c1ccc(Cl)cc1)N1N=CCC1(O)c1ccc(Cl)cc1 (stereo not given) | 38 | -6% | -59% | 1% | 22*
O=[N+]([O-])c1cc(C(F)(F)F)ccc1Sc1ccc2ccccc2n1 | 19 | -3% | -51% | -8% | 8
Cc1ccc(-c2ccc(/C=C/C(=O)c3ccccc3)o2)cc1 | 28 | -1% | ? | -8% | 26*
CC(=O)Nc1ccc(-c2cc(-c3ccccc3)nc(-c3ccccc3)n2)cc1 | -4 | 6% | -2% | -5% | 5
Cc1cc(N/N=C/c2ccccc2F)nc(NCc2ccccc2)n1 | 74 | -55% | -55% | 4% | 4
COc1ccc(/C(N)=N/OC(=O)Cc2cccs2)cc1OC | 33* | -1% | -17% | -1% | 27*
CCN(CC)CCn1c(=N)n(CCOc2ccccc2Cl)c2ccccc21 | nt | nt | nt | 27% | nt
CN1CCN(C(=O)C(=O)Nc2c3c(nn2-c2ccc(Cl)cc2)CSC3)CC1 | nt | nt | nt | 0% | nt
COc1ccc(/C(N)=N/OC(=O)Cc2cccs2)cc1 | 113* | -4% | -16% | 2% | 44*
COc1ccc(/C=N/NC(=O)c2ccc(N)cc2)cc1Cn1cc([N+](=O)[O-])cn1 | -7 | nt | ? | -1% | 9
CCn1ccnc1CN(C)C(=O)c1cc(COc2ccccc2SC)on1 | 96* | 0% | 66% | ? | 53*
O=C(N/N=C/c1cccs1)c1ccc(NC(=O)c2ccccc2Cl)cc1 | -6 | 0% | -19% | 2% | 5
CC(C)(O)C#Cc1ccc(C(=O)NC2CCCCC2)s1 | 74* | -2% | -14% | 12% | 27*
